According to the supplement of paper PMC7411054:
Structures can show the parent of a compound that is named as a salt.

How the values were obtained:
Details in all cases: treatment time: 24 h
A549-ACTB-RAB5A [1] = test: lowest phenotypically active concentration; higher = less potent
Method in brief: (§1)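 Four wells per concentration (0.3, 1, 3 or 9 µM) were treated for 24 h in each of fifteen gene-edited reporter lines from A549, HepG2 and WPMY1 cells, then imaged live. After normalising live-cell features to solvent control wells, deviation was defined as ≥3 of 4 wells lying past the 95th percentile of control Euclidean distances. Reproducibility was defined as a median replicate Pearson correlation above the 95th percentile of non-replicates. Both had to hold for phenotypic activity.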

A549-CANX-COX4 [2] = test: as above
Method in brief: as §1

A549-GM130-SQSTM1 [3] = test: as above
Method in brief: as §1

A549-TP53BP1-CLTA [4] = test: as above
Method in brief: as §1

A549-TUBA1B-RELA [5] = test: as above
Method in brief: as §1

A549-ACTB-RAB5A [6] = test: phenotypically active (imaging signature differs from DMSO and reproducible) at any of 0.3-9 uM (binary (1 = active, 0 = inactive)); higher = active
Method in brief: as §1

A549-CANX-COX4 [7] = test: as above
Method in brief: as §1

A549-GM130-SQSTM1 [8] = test: as above
Method in brief: as §1

A549-TP53BP1-CLTA [9] = test: as above
Method in brief: as §1

A549-TUBA1B-RELA [10] = test: as above
Method in brief: as §1

HepG2-ACTB-RAB5A = test: as above
Method in brief: as §1

HepG2-CANX-COX4 = test: as above
Method in brief: as §1

HepG2-GM130-SQSTM1 = test: as above
Method in brief: as §1

HepG2-TP53BP1-CLTA = test: as above
Method in brief: as §1

HepG2-TUBA1B-RELA = test: as above
Method in brief: as §1

WPMY1-ACTB-RAB5A = test: as above
Method in brief: as §1

WPMY1-CANX-COX4 = test: as above
Method in brief: as §1

WPMY1-GM130-SQSTM1 = test: as above
Method in brief: as §1

WPMY1-TP53BP1-CLTA = test: as above
Method in brief: as §1

WPMY1-TUBA1B-RELA = test: as above
Method in brief: as §1

| SMILES | lowest phenotypically active concentration (A549-ACTB-RAB5A [1]) [µM] | lowest phenotypically active concentration (A549-CANX-COX4 [2]) [µM] | lowest phenotypically active concentration (A549-GM130-SQSTM1 [3]) [µM] | lowest phenotypically active concentration (A549-TP53BP1-CLTA [4]) [µM] | lowest phenotypically active concentration (A549-TUBA1B-RELA [5]) [µM] | phenotypically active (A549-ACTB-RAB5A [6]) | phenotypically active (A549-CANX-COX4 [7]) | phenotypically active (A549-GM130-SQSTM1 [8]) | phenotypically active (A549-TP53BP1-CLTA [9]) | phenotypically active (A549-TUBA1B-RELA [10]) | phenotypically active (HepG2-ACTB-RAB5A) | phenotypically active (HepG2-CANX-COX4) | phenotypically active (HepG2-GM130-SQSTM1) | phenotypically active (HepG2-TP53BP1-CLTA) | phenotypically active (HepG2-TUBA1B-RELA) | phenotypically active (WPMY1-ACTB-RAB5A) | phenotypically active (WPMY1-CANX-COX4) | phenotypically active (WPMY1-GM130-SQSTM1) | phenotypically active (WPMY1-TP53BP1-CLTA) | phenotypically active (WPMY1-TUBA1B-RELA) |
| --- | --- | --- | --- | --- | --- | --- | --- | --- | --- | --- | --- | --- | --- | --- | --- | --- | --- | --- | --- | --- |
| COC1=CC(C)=C[C@@H](C)[C@@H](O)[C@@H](C)CC(C)=CC=C[C@H](OC)[C@@H]([C@@H](C)[C@@H](O)[C@H](C)[C@@]2(O)C[C@@H](O)[C@H](C)[C@@H](C(C)C)O2)OC1=O [Bafilomycin A1] | ≤ 0.3 | 9 | ≤ 0.3 | 3 | ≤ 0.3 | 1 (active) | 1 (active) | 1 (active) | 1 (active) | 1 (active) | 1 (active) | 1 (active) | 1 (active) | 1 (active) | 1 (active) | 1 (active) | 1 (active) | 1 (active) | 1 (active) | 1 (active) |
| Cc1c(C(=O)Nc2cccc(C(F)(F)F)c2)cc(-c2ccccc2)n1CCCN1CCOCC1 | 9 | – | 9 | – | – | 1 (active) | 0 (inactive) | 1 (active) | 0 (inactive) | 0 (inactive) | 0 (inactive) | 0 (inactive) | 0 (inactive) | 0 (inactive) | 0 (inactive) | 0 (inactive) | 0 (inactive) | 0 (inactive) | 0 (inactive) | 0 (inactive) |
| CC(C)(C)c1cc(C=C(C#N)C#N)cc(Br)c1O | – | – | 9 | – | – | 0 (inactive) | 0 (inactive) | 1 (active) | 0 (inactive) | 0 (inactive) | 0 (inactive) | 0 (inactive) | 0 (inactive) | 0 (inactive) | 0 (inactive) | 0 (inactive) | 0 (inactive) | 0 (inactive) | 0 (inactive) | 0 (inactive) |
| CC[C@H]1CN2CC[C@H]1C[C@@H]2[C@@H](O)c1ccnc2ccc(OC)cc12 [Hydroquinidine HCl] | 9 | – | – | – | 9 | 1 (active) | 0 (inactive) | 0 (inactive) | 0 (inactive) | 1 (active) | 0 (inactive) | 1 (active) | 1 (active) | 0 (inactive) | 0 (inactive) | 1 (active) | 1 (active) | 0 (inactive) | 0 (inactive) | 1 (active) |
| CC(C)(N)Cc1ccccc1 [phentermine] | – | 9 | – | 3 | – | 0 (inactive) | 1 (active) | 0 (inactive) | 1 (active) | 0 (inactive) | 1 (active) | 0 (inactive) | 0 (inactive) | 0 (inactive) | 0 (inactive) | 0 (inactive) | 0 (inactive) | 1 (active) | 0 (inactive) | 0 (inactive) |
